# Data: PubChem BioAssay AID588334 (Broad Institute, 2011)
# Screen size: about 300,000 compounds; about 2,300 (0.77%) were called active.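 The calls were made as follows: active = mean activation of at least 80% with every replicate also reaching 80%; inconclusive = mean reaches 80% but some replicate falls short; inactive = the rest.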 The list comes from a sample in which actives are over-represented; it also holds similar structures and randomly drawn compounds.
# Experiment: MITF-driven TRPM1 luciferase induction in melanoma cells – cell-based, SK-MEL-5, single point, primary screen (AID 588334);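 also: 0% = neutral control wells and 100% = parthenolide positive control wells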
# Details: SK-MEL-5 TRPM1-promoter luciferase, 24 h; at 12.5 µM; stronger effect = higher value; % of positive control, neutral wells = 0
row,Structure (SMILES),activation
1,CN(c1ccccc1)S(=O)(=O)c1cc(C(=O)N2CCN(c3ncccn3)CC2)ccc1Cl,-2.71% (inactive)
2,COC(=O)C1C(=O)c2c([nH]c(C(=O)OCCSC)c2C)CC1C (centres undefined),92.2% (active)
3,O=C1COc2c1ccc(O)c2O,1.19% (inactive)
4,CC(C)CNC(=O)c1cc(-c2ccc(Br)cc2)on1,124% (active)
5,CC(C=Cc1ccccc1)=NNS(=O)(=O)c1ccc([N+](=O)[O-])cc1,-13.6% (inactive)
6,COc1cc(C(=O)OCC(=O)NC23CC4CC(CC(C4)C2)C3)cc(OC)c1OC,-3.15% (inactive)
7,Brc1ccc(-c2nnc(-c3ccccc3)o2)o1,48.3% (inactive)
8,O=C(NCCC1=CCCCC1)C1CCN(Cc2cnn(-c3ccccc3)c2-n2cccc2)CC1,11.4% (inactive)
9,CCOc1ccc(C(=O)Nc2cccc(SC)c2)cc1,84.3% (active)
10,O=c1[nH]c2c(c(=O)n1-c1ccccc1)CCO2,1.65% (inactive)
11,CC(=O)Nc1ccc(-c2csc(NC=C3C(=O)OC(C)(C)OC3=O)n2)cc1,8.13% (inactive)
12,Oc1ccc(-c2nc3ccccc3nc2-c2ccc(O)cc2O)c(O)c1,-29.5% (inactive)
13,COc1ccc(Nc2ccc3ccccc3c2)cc1,101% (active)
14,CN(C(=O)c1cccc(NC(=O)Cc2ccc(NC(=O)C3CCCN(C(=O)C4CCCC4)C3)cc2)c1)C1CCC1 (centres undefined),-9.98% (inactive)
15,CC(=O)c1cnc(-c2ccccc2)s1,13.4% (inactive)
16,COC1=NC2=NCCN2C(OC)=N1,4.31% (inactive)
17,COc1ccc(CNCCCNCc2ccc(OC)c(OC)c2)cc1OC,7.54% (inactive)
18,c1ccc(-c2nnc(SCc3nc4ccccc4[nH]3)o2)cc1,-11.4% (inactive)
19,COc1ccccc1N(CC(=O)Nc1c(C)n(C)n(-c2ccccc2)c1=O)S(=O)(=O)c1ccccc1,-1.77% (inactive)
20,CC(C)c1ccc(/C=C/C(=O)NCCCN2CCOCC2)cc1,4.51% (inactive)
21,O=C(Nc1ccc2ccccc2c1[N+](=O)[O-])c1ccccc1,37.5% (inactive)
22,O=C(c1noc2c1CCCC2)N1CCc2ccccc2C1,127% (active)
23,Cc1sc(NC(=O)c2ccc3ncsc3c2)c(C(N)=O)c1C,103% (active)
24,CC[C@]12c3[nH]c4cc(CCC(=O)N(C)C)ccc4c3CCN1C(=O)[C@@H](CC(=O)NCC13CC4CC(CC(C4)C1)C3)C[C@@H]2C(=O)N1CCN(C(=O)C2CC2)CC1,5.19% (inactive)
25,O=C(Nc1ccc(S(=O)(=O)N2CCOCC2)cc1)C1CCN(S(=O)(=O)c2ccc(Cl)cc2)CC1,-12.4% (inactive)

row,Structure (SMILES),activation
1,COc1ccc(-c2nnc(-c3ccc4ccccc4c3)o2)cc1,93.8% (active)
2,O=C(O)C1CCCCC1C(=O)Nc1ccc(Cl)cc1 (centres undefined),20.2% (inactive)
3,NC1=NOC(=O)C1C1CCCCC1 (centres undefined),-0.578% (inactive)
4,COC(=O)c1ccc(CNC(=O)Cn2cc(C)c(=O)[nH]c2=O)cc1,2.68% (inactive)
5,CC(=O)c1cccc(NC(=O)Nc2ccc(C)cc2)c1,104% (active)
6,COc1cc(NC(=O)c2[nH]cnc2C(N)=O)cc(C(=O)Nc2cccc(C(F)(F)F)c2)c1,-88.9% (inactive)
7,CCCCn1nc(C(=O)N2CCc3ccccc32)c2ccccc2c1=O,-15.9% (inactive)
8,CCC(CO)Oc1cc(NCc2ccccc2)c2ncn(C3CCCC3)c2c1 (centres undefined),9.77% (inactive)
9,CCOc1ccc(C(=O)Nc2cccc(-c3ccc4nncn4n3)c2)cc1,52.8% (inactive)
10,CC(C)C[C@H]1CN([C@@H](CC(C)C)CN2CCC[C@@H]2CN2C(=O)C(=O)NC[C@@H]2Cc2ccccc2)C(=O)C(=O)N1CCc1ccccc1,2.67% (inactive)
11,Cc1cc([N+](=O)[O-])ccc1NS(=O)(=O)c1ccccc1,6.15% (inactive)
12,Cc1ccc(NN=C2C(=O)OC(C)(C)OC2=O)c(C)c1,120% (active)
13,COc1ccccc1C(=O)Nc1ccc(C)c(S(=O)(=O)N2CCCCC2)c1,-6.44% (inactive)
14,CCC1([N+](=O)[O-])COC(c2ccc(C(C)C)cc2)OC1 (centres undefined),53.9% (inactive)
15,CC(=O)Nc1ccc(-c2csc(NC(=O)Nc3ccccc3)n2)cc1,-48.4% (inactive)
16,CC(=O)N1CCc2ccc(N)cc21,-5.2% (inactive)
17,O=C(c1ccc(F)cc1)N1CCCC(c2nc(-c3cccs3)no2)C1 (centres undefined),-6.36% (inactive)
18,O=C1CC(c2ccccc2)C(=O)N2C(=O)CC(c3ccccc3)C(=O)N12 (centres undefined),1.12% (inactive)
19,CC(C)Cn1cnc2c(SCc3ccc(Cl)cc3)nc(N)nc21,12.1% (inactive)
20,O=C(c1cnn2ccccc12)N1CCc2ccccc21,91.5% (active)
21,CC(C)(C)OC(=O)C[C@@H]1C/C=C\C[C@@H](CC(=O)N(CCO)Cc2ccccc2)C(=O)N[C@H](Cc2ccccc2)COC1=O,8.13% (inactive)
22,COc1cccc(/C=N\Nc2nncc(-c3ccccc3)n2)c1,27.3% (inactive)
23,CN1CCN(C(=O)c2ccc(-c3ccc(Br)cc3)o2)CC1,123% (active)
24,COc1ccccc1OCCCC(=O)Nc1ccc2c(c1)OCCO2,24.7% (inactive)
